This note sets out measurements from PubChem BioAssay (EPA / NIEHS).

The target of test [1] is Muscarinic acetylcholine receptor M1 (Homo sapiens) (UniProt P11229). The test is described as follows: NVS_GPCR_hM1: NovaScreen (NVS) G Protein-Coupled Receptor Assay for human Muscarinic, M1 Receptor (AID 2283270). In outline:
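Actives from a duplicate 25 uM single-point screen were retested in concentration series. Binding measured as displacement of a radioligand from CHO-derived receptor preparation, 1 h incubation, filtration and scintillation counting, analysed as signal loss against DMSO.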

Test [2] deals with human Endothelin Receptor Type B (ETB), EDNRB (gene 1910) (UniProt P24530). The test is described as follows: NVS_GPCR_hETB: NovaScreen (NVS) G Protein-Coupled Receptor Assay for human Endothelin Receptor Type B (ETB) (AID 2283267). The essentials: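 Filter-based scintillation readout of radioligand displacement, 4 h, using membranes from human astrocytoma cells. Actives from a 25 uM duplicate screen were retested in concentration-response (top 50 uM) relative to DMSO baseline.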
human Endothelin Receptor Type B (ETB), EDNRB (gene 1910), sequence (P24530 whole entry, looked up): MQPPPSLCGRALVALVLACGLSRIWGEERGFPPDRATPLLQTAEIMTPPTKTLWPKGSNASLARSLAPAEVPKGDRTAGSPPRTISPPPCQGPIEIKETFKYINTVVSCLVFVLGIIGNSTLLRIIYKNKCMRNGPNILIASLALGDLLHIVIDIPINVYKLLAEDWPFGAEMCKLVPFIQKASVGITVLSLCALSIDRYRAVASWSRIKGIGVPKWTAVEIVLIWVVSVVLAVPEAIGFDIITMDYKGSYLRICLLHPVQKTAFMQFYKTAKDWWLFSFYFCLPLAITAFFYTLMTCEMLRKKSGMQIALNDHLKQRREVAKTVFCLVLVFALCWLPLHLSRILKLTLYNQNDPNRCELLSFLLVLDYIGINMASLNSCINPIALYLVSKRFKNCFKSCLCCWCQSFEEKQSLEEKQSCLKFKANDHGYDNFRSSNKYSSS

Test [3] deals with D(1A) dopamine receptor (Homo sapiens) (UniProt P21728). The test is described as follows: NVS_GPCR_hDRD1: NovaScreen (NVS) G Protein-Coupled Receptor Assay for human Dopamine Receptor D1 (DRD1) (AID 2283269). In outline:
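Cell-free radioligand binding to human DRD1 from HEK293 membranes, read 1 h after dosing by filter-based scintillation counting. Loss of signal versus DMSO baseline marks displacement. Primary screen at 25 uM single concentration in duplicate; actives followed up in concentration series.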

For test [4], the target named is Muscarinic acetylcholine receptor M3 (Homo sapiens) (UniProt P20309). The experiment in a line: NVS_GPCR_hM3: NovaScreen (NVS) G Protein-Coupled Receptor Assay for human Muscarinic, M3 Receptor (AID 2283272). The protocol: NVS_GPCR_hM3 is a biochemical, single-readout assay that uses extracted gene-proteins from CHO in a cell-free assay. Measurements were taken 1 hour after chemical dosing in a 96-well plate.NVS_GPCR_hM3 is one of one assay component(s) measured or calculated from the NVS_GPCR_hM3 assay. It is designed to make measurements of radioligand binding, a form of binding reporter, as detected with scintillation counting signals by Filter-based radiodetection technology.Data from the assay component NVS_GPCR_hM3 was analyzed into 1 assay endpoint. This assay endpoint, NVS_GPCR_hM3, was analyzed in the positive analysis fitting direction relative to DMSO as the negative control and baseline of activity. Using a type of binding reporter, loss-of-signal activity can be used to understand changes in the binding as they relate to the gene CHRM3. Furthermore, this assay endpoint can be referred to as a primary readout, because the performed assay has only produced 1 assay endpoint. To generalize the intended target to other relatable targets, this assay endpoint is annotated to the gpcr intended target family, where the subfamily is rhodopsin-like receptor.
Muscarinic acetylcholine receptor M3 (Homo sapiens), sequence (P20309 whole entry, looked up): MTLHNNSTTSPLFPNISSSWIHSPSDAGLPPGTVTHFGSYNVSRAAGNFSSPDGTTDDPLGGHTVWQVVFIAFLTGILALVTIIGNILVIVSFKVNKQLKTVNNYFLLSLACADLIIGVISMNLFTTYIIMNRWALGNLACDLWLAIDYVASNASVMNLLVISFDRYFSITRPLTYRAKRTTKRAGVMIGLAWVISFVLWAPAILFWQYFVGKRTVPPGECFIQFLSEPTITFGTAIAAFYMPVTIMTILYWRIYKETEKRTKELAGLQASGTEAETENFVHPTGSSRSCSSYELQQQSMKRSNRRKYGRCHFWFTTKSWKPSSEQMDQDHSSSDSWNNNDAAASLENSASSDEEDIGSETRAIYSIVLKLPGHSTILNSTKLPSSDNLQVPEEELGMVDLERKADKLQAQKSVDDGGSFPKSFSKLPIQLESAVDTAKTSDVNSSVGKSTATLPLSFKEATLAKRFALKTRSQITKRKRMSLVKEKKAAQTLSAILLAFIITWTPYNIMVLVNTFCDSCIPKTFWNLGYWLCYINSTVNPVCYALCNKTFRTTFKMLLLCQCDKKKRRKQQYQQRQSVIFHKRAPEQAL
Binding assays used specific radioligands (tritiated, iodinated) with non-radioactive competitive displacement ligands in agonist or antagonist protocols (as indicated) and various reference compounds and inhibitors to titrate specific binding to receptors and transporters. Most enzyme assays (CYPs, kinases, phosphatases, proteases, HDACs) used recombinant protein and specific substrates (fluorescence mostly, some colorimetric and radioactive) and inhibitors, followed by a biochemical separation of substrate and product. All assays for the biochemical HTS were initially run in duplicate at a single concentration (10 uM for CYP450 assays and 25 uM for all others). […] Each assay was run with positive and negative controls, and concurrent controls on every plate. The follow-up (secondary) screen tested active chemical-pairs in concentration series, as well as a few additional assays not tested in the primary screen, some selected negative inactives, and several cases re-run in the concentration series for confirmatory purposes.

Test [5] addresses Muscarinic acetylcholine receptor M2 (Homo sapiens) (UniProt P08172). The test is described as follows: NVS_GPCR_hM2: NovaScreen (NVS) G Protein-Coupled Receptor Assay for human Muscarinic, M2 Receptor (AID 2283273). The essentials: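 CHO-expressed human M2 receptor preparation, competitive displacement of a radioligand read by filter-based scintillation counting after 1 h. Single 25 uM duplicate screen, then concentration-response follow-up of actives; DMSO baseline.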

The target of test [6] is human Muscarinic, M4 Receptor, CHRM4 (gene 1132) (UniProt P08173). The test is described as follows: NVS_GPCR_hM4: NovaScreen (NVS) G Protein-Coupled Receptor Assay for human Muscarinic, M4 Receptor (AID 2283274). The essentials:
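Filter-based scintillation counting of radioligand bound to CHO-expressed human M4 preparations after 1 h; loss of signal fitted versus DMSO. Initial duplicate testing at 25 uM, concentration-response follow-up for actives.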

Test [7] has as its target human Neuropeptide Receptor Y1 (NPY1), NPY1R (gene 4886) (UniProt P25929). The experiment in a line: NVS_GPCR_hNPY1: NovaScreen (NVS) G Protein-Coupled Receptor Assay for human Neuropeptide Receptor Y1 (NPY1) (AID 2283276). The essentials:
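Displacement of specific radioligand from NPY1 receptor of SK-N-MC origin, read by filtration and scintillation after 1 h. Compounds first tested at 25 uM in duplicate, then actives in concentration series; signal loss relative to DMSO.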

Test [8] has as its target human Neurokinin, NK2 Receptor, TACR2 (gene 6865) (UniProt P21452). The experiment in a line: NVS_GPCR_hNK2: NovaScreen (NVS) G Protein-Coupled Receptor Assay for human Neurokinin, NK2 Receptor (AID 2283278).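 Also: actives reduce bound radioligand signal relative to DMSO baseline.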 In outline:
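CHO-derived membrane protein, radioligand displacement, filter scintillation read at 4 h post-dose. Single-point 25 uM in duplicate, then concentration series for actives; DMSO as negative control.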

Test [9] concerns the target human Leukotriene B4 Receptor 1 (LTB4-BLT1), LTB4R (gene 1241) (UniProt Q15722). The experiment in a line: NVS_GPCR_hLTB4_BLT1: NovaScreen (NVS) G Protein-Coupled Receptor Assay for human Leukotriene B4 Receptor 1 (LTB4-BLT1) (AID 2283271). In outline: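 Cell-free human neutrophil receptor preparation, 1 h exposure, radioligand binding read by filter scintillation counting. Single 25 uM duplicate screen, then concentration series topping at 50 uM; binding loss scored against DMSO baseline.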

In test [10] the target is Neuropeptide Y receptor type 2 (Homo sapiens) (UniProt P49146). The experiment in a line: NVS_GPCR_hNPY2: NovaScreen (NVS) G Protein-Coupled Receptor Assay for human Neuropeptide Receptor Y2 (NPY2) (AID 2283277). The essentials: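 Chemicals were first tested in duplicate at 25 uM, then actives in singleton concentration series to 50 uM. Tracer binding to SK-N-MC-derived protein measured cell-free after 1 h via filter scintillation; signal loss relative to DMSO.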
Neuropeptide Y receptor type 2 (Homo sapiens), sequence (P49146 whole entry, looked up): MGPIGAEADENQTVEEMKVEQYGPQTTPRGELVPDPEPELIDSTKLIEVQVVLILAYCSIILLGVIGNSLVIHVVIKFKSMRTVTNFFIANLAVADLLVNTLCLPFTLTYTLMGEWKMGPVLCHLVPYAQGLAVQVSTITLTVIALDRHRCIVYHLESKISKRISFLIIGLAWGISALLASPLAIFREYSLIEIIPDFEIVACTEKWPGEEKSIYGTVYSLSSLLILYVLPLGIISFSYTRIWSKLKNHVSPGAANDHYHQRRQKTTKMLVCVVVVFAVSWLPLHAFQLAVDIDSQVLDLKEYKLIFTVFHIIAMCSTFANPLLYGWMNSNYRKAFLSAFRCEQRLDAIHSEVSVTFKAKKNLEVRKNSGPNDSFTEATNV

As usually defined, the AC50 is the concentration giving half of the maximal activity seen.

Several values for one entry are separate records, joined by “and”; a condition that tells them apart may be missing. Identical values can stand only once. Inconclusive results are not listed. Some compounds were tested as several samples or in several runs, with calls that do not always agree. Activity calls are given as the source filed them. The calls were made as follows: active = hit-call score of the fitted dose curve at least 0.9, where 1 is the maximum; inconclusive = response in the unintended direction; inactive = score below 0.9.

D(1A) dopamine receptor (Homo sapiens), sequence (P21728 whole entry, looked up): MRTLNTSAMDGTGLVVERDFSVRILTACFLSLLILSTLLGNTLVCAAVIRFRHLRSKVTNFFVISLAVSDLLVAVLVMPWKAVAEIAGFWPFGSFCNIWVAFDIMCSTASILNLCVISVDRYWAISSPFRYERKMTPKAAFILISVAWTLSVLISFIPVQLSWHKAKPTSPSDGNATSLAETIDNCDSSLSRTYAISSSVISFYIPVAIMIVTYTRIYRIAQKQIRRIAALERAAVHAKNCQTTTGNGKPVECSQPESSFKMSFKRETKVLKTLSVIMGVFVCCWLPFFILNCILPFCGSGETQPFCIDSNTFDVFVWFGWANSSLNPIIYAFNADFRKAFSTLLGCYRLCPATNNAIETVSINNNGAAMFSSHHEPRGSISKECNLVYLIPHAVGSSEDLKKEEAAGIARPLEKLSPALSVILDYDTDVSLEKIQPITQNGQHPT
human Leukotriene B4 Receptor 1 (LTB4-BLT1), LTB4R (gene 1241), sequence (Q15722 whole entry, looked up): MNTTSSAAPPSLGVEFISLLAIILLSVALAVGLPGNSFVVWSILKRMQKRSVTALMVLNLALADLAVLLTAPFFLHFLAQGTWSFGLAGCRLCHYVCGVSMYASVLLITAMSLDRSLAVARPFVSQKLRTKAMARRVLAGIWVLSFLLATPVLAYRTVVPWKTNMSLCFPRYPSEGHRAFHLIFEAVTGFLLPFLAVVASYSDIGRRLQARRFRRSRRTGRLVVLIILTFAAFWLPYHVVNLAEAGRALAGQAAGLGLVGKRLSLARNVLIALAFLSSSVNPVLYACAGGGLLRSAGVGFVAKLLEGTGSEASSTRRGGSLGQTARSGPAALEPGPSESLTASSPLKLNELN
human Muscarinic, M4 Receptor, CHRM4 (gene 1132), sequence (P08173 whole entry, looked up): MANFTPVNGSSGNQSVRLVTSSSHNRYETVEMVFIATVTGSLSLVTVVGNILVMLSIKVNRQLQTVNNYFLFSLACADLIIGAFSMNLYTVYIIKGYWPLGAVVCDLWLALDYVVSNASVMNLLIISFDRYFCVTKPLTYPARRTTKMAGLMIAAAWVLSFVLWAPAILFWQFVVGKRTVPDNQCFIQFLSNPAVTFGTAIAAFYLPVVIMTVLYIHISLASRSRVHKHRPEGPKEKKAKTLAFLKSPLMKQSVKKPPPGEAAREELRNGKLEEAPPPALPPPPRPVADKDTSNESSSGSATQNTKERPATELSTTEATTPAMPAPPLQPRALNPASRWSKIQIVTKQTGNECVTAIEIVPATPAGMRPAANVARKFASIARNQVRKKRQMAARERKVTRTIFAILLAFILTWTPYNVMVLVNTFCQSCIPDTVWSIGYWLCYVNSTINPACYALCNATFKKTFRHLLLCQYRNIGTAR
Muscarinic acetylcholine receptor M1 (Homo sapiens), sequence (P11229 whole entry, looked up): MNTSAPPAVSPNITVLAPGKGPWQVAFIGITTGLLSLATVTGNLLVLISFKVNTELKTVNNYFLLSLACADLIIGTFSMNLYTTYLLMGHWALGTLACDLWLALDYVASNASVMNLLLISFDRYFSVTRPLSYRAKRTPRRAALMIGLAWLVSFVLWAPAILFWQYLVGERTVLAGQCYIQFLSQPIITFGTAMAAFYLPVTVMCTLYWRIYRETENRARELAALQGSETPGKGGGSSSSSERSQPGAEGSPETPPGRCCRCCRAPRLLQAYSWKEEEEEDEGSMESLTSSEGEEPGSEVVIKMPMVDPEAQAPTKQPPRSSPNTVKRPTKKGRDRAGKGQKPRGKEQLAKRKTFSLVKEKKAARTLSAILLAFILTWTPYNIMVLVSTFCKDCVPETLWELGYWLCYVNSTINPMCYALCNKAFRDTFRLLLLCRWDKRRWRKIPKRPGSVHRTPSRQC
Muscarinic acetylcholine receptor M2 (Homo sapiens), sequence (P08172 whole entry, looked up): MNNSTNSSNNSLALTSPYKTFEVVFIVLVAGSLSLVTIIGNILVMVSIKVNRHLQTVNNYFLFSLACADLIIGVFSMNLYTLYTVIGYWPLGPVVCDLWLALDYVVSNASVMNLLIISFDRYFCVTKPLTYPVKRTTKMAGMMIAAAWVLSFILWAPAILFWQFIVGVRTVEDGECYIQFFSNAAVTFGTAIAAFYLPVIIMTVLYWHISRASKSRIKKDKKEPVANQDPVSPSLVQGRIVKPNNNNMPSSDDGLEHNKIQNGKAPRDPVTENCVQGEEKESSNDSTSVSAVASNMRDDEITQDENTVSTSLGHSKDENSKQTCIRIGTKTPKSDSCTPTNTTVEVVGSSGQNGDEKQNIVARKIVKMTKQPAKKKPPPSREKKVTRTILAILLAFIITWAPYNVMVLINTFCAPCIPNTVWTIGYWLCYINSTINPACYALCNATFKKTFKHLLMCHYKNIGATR
human Neurokinin, NK2 Receptor, TACR2 (gene 6865), sequence (P21452 whole entry, looked up): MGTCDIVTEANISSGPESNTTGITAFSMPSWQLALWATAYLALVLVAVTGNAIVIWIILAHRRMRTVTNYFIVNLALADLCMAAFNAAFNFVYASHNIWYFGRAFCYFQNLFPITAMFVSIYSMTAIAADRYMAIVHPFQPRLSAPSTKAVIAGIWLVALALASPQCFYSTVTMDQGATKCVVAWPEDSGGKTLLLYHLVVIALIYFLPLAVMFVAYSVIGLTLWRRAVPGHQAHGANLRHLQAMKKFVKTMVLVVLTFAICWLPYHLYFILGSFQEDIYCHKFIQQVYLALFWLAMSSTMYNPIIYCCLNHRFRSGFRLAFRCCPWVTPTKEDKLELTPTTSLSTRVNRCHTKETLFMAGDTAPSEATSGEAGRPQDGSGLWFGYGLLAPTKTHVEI
human Neuropeptide Receptor Y1 (NPY1), NPY1R (gene 4886), sequence (P25929 whole entry, looked up): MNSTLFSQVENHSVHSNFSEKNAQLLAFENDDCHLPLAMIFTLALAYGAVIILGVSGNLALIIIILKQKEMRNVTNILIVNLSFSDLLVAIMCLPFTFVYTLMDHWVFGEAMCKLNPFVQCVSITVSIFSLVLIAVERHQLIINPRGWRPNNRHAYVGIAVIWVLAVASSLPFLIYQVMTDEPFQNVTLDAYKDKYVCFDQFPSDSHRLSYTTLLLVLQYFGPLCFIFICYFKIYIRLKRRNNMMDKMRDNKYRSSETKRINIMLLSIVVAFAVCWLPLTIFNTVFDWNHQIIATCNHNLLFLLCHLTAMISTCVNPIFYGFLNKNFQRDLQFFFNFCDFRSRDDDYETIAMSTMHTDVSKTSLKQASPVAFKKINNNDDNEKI

For `CC(C)N(C(=O)COc1nnc(C(F)(F)F)s1)c1ccc(F)cc1`, the call in test [1] was inactive.
Turning to `Oc1ccc(Cl)cc1Cc1ccccc1`, the molecule was classed as inactive in test [2], in test [4], in [5], in test [6] and in test [7]. For the same molecule, the concentration at half-maximal activity (AC50) is 33 µM (active) [middle of 6 runs] in test [3]; 39.4 µM (active) in test [4]; 31.8 µM (active) and 25.2 µM (active) in [6]; 29.2 µM (active) [middle of 6 runs] in test [8].
As to `N#Cc1c(Cl)c(Cl)c(Cl)c(C#N)c1Cl`, in [3], the half-maximal activity concentration (AC50) was 15.5 µM (active).
As to `CCOCN(C(=O)CCl)c1c(C)cccc1CC`, in [6], the call was inactive.
For the molecule `O=C(O)CCCOc1ccc(Cl)cc1Cl`, the result in test [1] was inactive.
Take `O=C(O)C(F)(F)C(F)(F)C(F)(F)C(F)(F)C(F)(F)C(F)(F)C(F)(F)F`: in [9], the AC50 is 35.2 µM (active). Also, the molecule was classed as inactive in [10] and in test [8].
As for `CCc1ccc(C(=O)NN(C(=O)c2cc(C)cc(C)c2)C(C)(C)C)cc1`, the call in [1], in [9] and in [6] was inactive. The figures for the half-maximal activity concentration (AC50) in test [4] and in [5] were 0.194 µM (active) and 0.152 µM (active), respectively.
With `[2H]C1([2H])[n+]2ccccc2-c2cccc[n+]2C1([2H])[2H]`, the AC50 in test [1] was 12.9 µM (active); in [4], 4.96 µM (active).
Turning to `CCOC1Oc2ccc(OS(C)(=O)=O)cc2C1(C)C` (stereo not drawn), the result in test [10] was inactive.
As to `COP(=S)(OC)Oc1ccc([N+](=O)[O-])cc1`, the molecule was classed as inactive in [9] and in test [5]. Besides, the AC50 in test [6] is 12.1 µM (active); in test [10], 0.043 µM (active).
With `CCCN(CCOc1c(Cl)cc(Cl)cc1Cl)C(=O)n1ccnc1`, the result in [9] and in [8] was inactive.
`O=C1c2ccccc2C(=O)N1SC(Cl)(Cl)Cl`: the call in [2] was inactive. Besides, the AC50 in test [3] was 13.3 µM (active).
For `O=S1OCC2C(CO1)C1(Cl)C(Cl)=C(Cl)C2(Cl)C1(Cl)Cl` (stereo not drawn), the result in test [6] was inactive.
